Screening results deposited in PubChem by National Center for Advancing Translational Sciences (NCATS).
Rows were chosen to be rich in hits. Some 1.3% of all compounds tested hit in one or more screens of this group.
EPAC1 antagonist: blocks human EPAC1 exchange factor; O95398; EPAC1 GEF assay, Rap1b-BODIPY-GDP exchange fluorescence; Potency, µM (titrated, usually from 115 µM), for inactives: top-dose activity change, negative = inhibition, most hits filed as inhibitors; actives 0.14% (n = 360,000); AID 720709;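 further: plate controls were vehicle for no effect and positive control for full effect; nearly all actives have a fitted effect of over 50% in size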
Target sequence (O95398 whole entry, looked up): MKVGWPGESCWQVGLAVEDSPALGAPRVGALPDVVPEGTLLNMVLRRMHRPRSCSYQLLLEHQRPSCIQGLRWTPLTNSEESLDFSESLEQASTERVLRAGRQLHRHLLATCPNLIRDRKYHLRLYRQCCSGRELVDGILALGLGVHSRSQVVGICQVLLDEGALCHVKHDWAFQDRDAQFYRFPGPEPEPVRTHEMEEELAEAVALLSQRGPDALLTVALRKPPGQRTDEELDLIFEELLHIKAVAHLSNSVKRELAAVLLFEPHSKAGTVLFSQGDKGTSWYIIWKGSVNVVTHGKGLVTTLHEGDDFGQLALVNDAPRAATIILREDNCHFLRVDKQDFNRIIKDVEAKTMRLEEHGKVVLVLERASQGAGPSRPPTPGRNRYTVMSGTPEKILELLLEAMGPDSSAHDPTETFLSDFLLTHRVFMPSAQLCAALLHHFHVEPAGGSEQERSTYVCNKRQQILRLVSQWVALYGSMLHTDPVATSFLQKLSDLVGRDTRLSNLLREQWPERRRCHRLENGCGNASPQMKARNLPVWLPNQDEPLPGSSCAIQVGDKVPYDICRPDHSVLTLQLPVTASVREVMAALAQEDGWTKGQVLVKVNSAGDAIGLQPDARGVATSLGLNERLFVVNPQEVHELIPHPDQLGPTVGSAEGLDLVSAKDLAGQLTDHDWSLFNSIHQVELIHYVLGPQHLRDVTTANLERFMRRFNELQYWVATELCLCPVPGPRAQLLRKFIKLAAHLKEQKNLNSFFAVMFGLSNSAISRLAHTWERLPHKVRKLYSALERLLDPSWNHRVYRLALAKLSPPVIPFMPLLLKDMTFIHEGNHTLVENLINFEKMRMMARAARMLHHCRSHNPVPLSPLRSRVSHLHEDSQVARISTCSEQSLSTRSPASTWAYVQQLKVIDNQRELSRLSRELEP
USP1 inh: USP1/UAF1 (human) deubiquitinase inhibition; AID 743255; O94782; Potency, µM (titrated, usually from 57.1 µM), for the others: at the top dose activity change, negative = inhibition, usual class: inhibitors; actives 0.23% (n = 390,000); recombinant USP1/UAF1, Ub-Rhodamine cleavage fluorescence; further: on the % scale 0 is the no-effect control and ±100 the full control effect; nearly all actives have a fitted effect of over 60% in size
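Step one: compound is pinned into 1nM USP1/UAF1 in HEPES pH 7.8 buffer with TCEP. Step two: 15 min room-temperature incubation. Step three: Ub-Rho (150nM final) starts cleavage, tracked by fluorescence over six one-minute reads.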
EPAC2 antagonist: EPAC2 (human) antagonism | Q8WZA2 | EPAC2 GEF exchange of Rap1B-BODIPY-GDP, fluorescence | Potency, µM (titrated, usually from 114 µM), without a hit: at the highest dose activity, negative = inhibition, most hits filed as inhibitors | actives 0.18% (n = 360,000); further: on the % scale 0 is the no-effect control and ±100 the full control effect; nearly all actives have a fitted effect of over 45% in size
EPAC2 ag: EPAC2 (human) agonism | Q8WZA2 | actives 0.079% (n = 360,000) | EPAC2 activation, biochemical qHTS; response scale: 100% = 6.5 mM cAMP response | Potency, µM (highest dose often 154 µM), for the others: at the top dose activation, actives largely listed as activators | AID 720711; further: nearly all actives have a fitted effect of over 50% in size
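Fluorescence exchange assay: 100 nM EPAC2 with 250 nM RAP1B-BODIPY-GDP and 50 uM GDP; compounds tested as a concentration-titration series (qHTS). Loss of Rap1-bound BODIPY-GDP fluorescence read at 480/540 nm; data normalized to 6.5 mM cAMP.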
EPAC1 ag: activates human EPAC1 exchange factor | actives 0.073% (n = 360,000) | AID 720707 | EPAC1 agonist qHTS, biochemical assay; response scale: 100% = response to 6.5 mM cAMP | O95398 | Potency, µM (top dose mostly 154 µM), for the others: at the top dose activation, usual class: activators; further: nearly all actives have a fitted effect of over 60% in size
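Fluorescent GDP-exchange assay: 100 nM EPAC1 with 250 nM Rap1B preloaded with BODIPY-GDP and 50 uM GDP; compounds tested as concentration series, 5 min at room temperature, then read every 5 min for 30 min (ex 480/em 540 nm); normalized to 6.5 mM cAMP.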
12-LOX inh: ALOX12 (human) lipoxygenase inhibition | P18054 | purified 12hLO, xylenol orange hydroperoxide absorbance | Potency, µM (series often up to 108 µM), without a hit: at the top dose activity change, negative = inhibition, actives largely listed as inhibitors | actives 1.1% (n = 580,000) | AID 1671190; further: on the % scale 0 is the no-effect control and ±100 the full control effect
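Purified human 12hLO at 150 nM in 25 mM Hepes, 0.01% Triton X-100, pH 7.0, preincubated 15 min at room temperature with compound. Reaction started with 40 uM arachidonic acid, 30 min at room temperature. Hydroperoxide measured by Fe-xylenol orange, 573/405 nm absorbance ratio.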
Active calls of the source: *; ? = inconclusive; . = no result shown; [ ] = another dose, or the depositor's remark. The call rests on the fitted dose curve; in most records, active means well fitted curve in the direction sought with a large enough effect; inconclusive means small, poorly fitted or top-dose-only effect, or another doubt; inactive means no such curve, though single readings can be large; an effect the other way counts as inactive or inconclusive. Potency means the concentration at half of the fitted maximal effect.

SMILES	EPAC1 antagonist	USP1 inh	EPAC2 antagonist	EPAC2 ag	EPAC1 ag	12-LOX inh
COc1ccc(N=Cc2c(O)n(-c3cccc(C)n3)c(=O)c3ccccc23)c(OC)c1	10.3%	-13.0%	118.5%	100µM*	9.3%	-8.1%
COc1ccc(C(=O)Oc2cc(/C=N/NC(N)=S)ccc2OC)cc1	-12.6%	-14.2%	3.5%	-5.1%	5.9%	31.6µM*
Oc1c(Cl)cc(Cl)cc1C=Nc1ccc(N2CCOCC2)cc1	-1.5%	-21.7%	11.4%	22.9%	6.7%	0.0%
Cc1ccc(-n2nc3cc(C)c(NC(=S)NC(=O)/C=C/c4ccco4)cc3n2)cc1	-1.5%	-5.1%	7.0%	-5.3%	10.0%	44.7µM*
N#CCSc1nc2c(cc1C#N)CCCC2	-10.6%	0.1%	5.5%	-7.8%	2.1%	1.7%
Cn1c(O)c(N=NC(=O)c2ccccc2O)c2ccccc21	31.6µM*	-15.5%	-16.3%	3.0%	2.2%	-1.7%
O=C(CSc1nnc(SCc2ccccc2)s1)N/N=C/C=C\c1ccco1	?	-25.0%	-15.7%	3.9%	10.0%	17.8µM*
CNC(=O)CCNC(=O)Cn1c(-c2ccccc2)cc2ccccc21	.	.	.	.	.	-26.0%
c1ccc2cc(-c3cc4ccccn4c3)ccc2c1	3.2%	-4.1%	-0.5%	2.5%	5.3%	?
Cc1ccccc1CN(C)C(C)C(=O)Nc1ccc(N2CCCCC2)cc1 (centres undefined)	.	.	.	.	.	0.3%
CC[Si](C)(CC)COC(=O)CCC[N+](C)(C)C	.	.	.	.	.	28.2µM*
COc1ccc(C(=O)N2C[C@@H](F)[C@@H](OCc3nc4ccccc4o3)C2)cc1	.	.	.	.	.	33.5%[176 µM]
COC(=O)c1cn(CC(=O)N2CCC2)c2ccccc12	.	.	.	.	.	6.5%
COc1cc(=O)n(-c2ccc(F)cc2)nc1C(=O)Nc1ccc(Br)cc1C	.	.	.	.	.	43.0%
CC(C)C(=O)NC(=S)Nc1ccccc1N1CCN(C(=O)c2ccc(Cl)cc2)CC1	3.2%	-18.6%	-2.0%	20.1%	0.2%	44.7µM*
CCN(CC)c1nc2c(c(=O)n(C)c(=O)n2C)n1Cc1ccc(F)cc1	.	.	.	.	.	0.7%
O=c1c(O)cccc2cc(O)c(O)c(O)c12	12.6µM*	?	1.4%	-2.9%	1.6%	12.6µM*
COC(=O)c1cc2c(c3c4ccccc4n(S(=O)(=O)c4ccc(OC)cc4)c13)C(=O)N(Cc1ccco1)C2	.	.	.	.	.	39.8µM*
O=C(NCCc1ccc(Cl)cc1)c1[nH]c2ccccc2c1Cl	.	.	.	.	.	-7.4%
COc1ccc(-c2cc(C[C@@H]3CC[C@@H]4OC(=O)NC[C@H]4O3)no2)cc1	.	.	.	.	.	9.2%[176 µM]
CN=c1scc(-c2ccc([N+](=O)[O-])cc2)n1/N=C/c1ccco1	11.9%	-13.7%	3.1%	-2.4%	2.9%	?
Cc1ccc(C(=O)NC(=S)NNC(=O)COc2ccc([N+](=O)[O-])cc2)cc1	-14.7%	-18.2%	4.5%	5.8%	3.3%	?
CCOC(=O)c1sc(N2C(=O)C(O)=C(C(=O)c3ccco3)C2c2ccc(C)o2)nc1C (centres undefined)	-14.6%	?	-2.6%	-11.1%	-0.6%	?
COc1cc(OC)cc(C(=O)/C(=C\c2ccncc2)c2nc3ccccc3o2)c1	.	.	.	.	.	28.2µM*
Cc1cc(=O)oc2cc(OCC(=O)NCc3cccs3)ccc12	.	.	.	.	.	7.9%
SMILES	EPAC1 antagonist	USP1 inh	EPAC2 antagonist	EPAC2 ag	EPAC1 ag	12-LOX inh
CCCCN=Cc1c(C)[nH]n(-c2ccccc2)c1=S	4.2%	-23.8%	1.6%	0.2%	0.0%	22.4µM*
CCC(N)(CC)c1cn(CC2CCCN(S(C)(=O)=O)C2)nn1 (centres undefined)	.	.	.	.	.	20µM*
O=C(Cn1ccc(=O)[nH]c1=O)N1C[C@H]2CC[C@@H]1CN(Cc1cscn1)C2	.	.	.	.	.	8.91µM*
O=[N+]([O-])/C=C/c1cn(Cc2ccc(Cl)cc2)c2ccccc12	-11.9%	?	21.6%	100µM*	?	?
CC(C)(C)c1ccc(-c2cc(C[C@H]3CNCC[C@H]3CC(=O)NCc3cccs3)no2)cc1	.	.	.	.	.	39.8µM*
CC(=O)Nc1ccc(C(=O)COC(=O)c2nc3nc(C)cc(C)n3n2)cc1	22.6%	-22.3%	5.2%	4.2%	1.4%	39.8µM*
COc1ccc(CCn2c(O)cc3nn(-c4nc5ccccc5s4)c(=O)c-3c2C)cc1	50.1µM*	?	12.6%	-15.8%	-11.6%	?
CC(C)CSC1=NSC2=NC(=O)/C(=C\c3coc4ccccc4c3=O)C(=N)N12	53.7%	4.47µM*	4.2%	?	161.6%	28.2µM*
COc1ccccc1NC(=O)CSc1nnc(C)n1-n1cccc1	.	.	.	.	.	11.0%
Cc1cc2nc(-c3ccccc3Br)n(C(C(=O)NC(C)(C)C)c3ccccc3)c2cc1C (centres undefined)	.	.	.	.	.	-9.5%
C=CCN1C(=O)c2cccc3c(N4CCCCC4)ccc(c23)C1=O	31.9%	?	66.7%	100µM*	13.8%	-1.5%
O=C(NCc1cccs1)c1cc(-c2ccncc2)nc2ccccc12	.	.	.	.	.	1.8%
CC(=O)N1CCC(N[C@@H]2C[C@H](COc3cccc(C)n3)[C@@H](O)[C@H]2O)CC1	.	.	.	.	.	15.8µM*
C=CCn1c(N)c(C(=O)NCCC2=CCCCC2)sc1=S	-14.7%	-12.2%	-1.9%	-3.2%	-5.1%	17.8µM*
COC(=O)C1=C(O)/C(=C\c2ccc(CNS(=O)(=O)c3ccccc3)o2)N=C1C	16.2%	-26.0%	28.7%	20.8%	-3.8%	?
CCCCCCCCCCCC(C)=O	.	.	.	.	.	1.4%[176 µM]
S=C(NCCCc1ccccc1)Nc1ccc(Br)cc1Cl	.	.	.	.	.	44.7µM*
